Results as given in PubChem BioAssay (NCI).
The panel holds about 79,000 compounds, 15% with a hit somewhere; the sample as a whole holds those more often. Activity calls are given as the source filed them. Cut-off read from the data, not from the text of the source: active = growth inhibition above about 70%; inactive = the rest.

Key:
[1] = NCI Yeast Anticancer Drug Screen. Data for the rad50 strain (AID 155);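 note: 0% = growth of vehicle-only cultures of the same strain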; details: S. cerevisiae rad50 strain growth inhibition; at 50.0 µM; hits give high values
Method in brief: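 A DNA repair-deficient yeast mutant serves as the test organism; compound-induced growth inhibition is calculated against vehicle-treated cells.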

[2] = NCI Yeast Anticancer Drug Screen. Data for the mec2-1 strain (AID 157); details: S. cerevisiae mec2-1 strain, at 50.0 µM, hits give high values
Method in brief: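 Test agents were screened against the mec2-1 yeast strain, with defined DNA repair or cell cycle alteration. Growth was scored as inhibition against vehicle-only controls.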

[3] = NCI Yeast Anticancer Drug Screen. Data for the sgs1 mgt1 strain (AID 161);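 note: 0% = growth of cultures given vehicle only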; details: S. cerevisiae sgs1 mgt1 strain, at 50.0 µM, hits give high values
Method in brief: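 Read-out: growth inhibition vs vehicle controls. Cells: mutant yeast strain deficient in DNA damage repair.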

[4] = NCI Yeast Anticancer Drug Screen. Data for the cln2 rad14 strain (AID 165);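 note: 0% = growth equal to vehicle treated cultures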; details: S. cerevisiae cln2 rad14 strain, at 50.0 µM, hits give high values
Method in brief: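 Growth of compound-exposed yeast (cln2 rad14 genotype) measured and expressed as inhibition relative to vehicle.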

[5] = NCI Yeast Anticancer Drug Screen. Data for the bub3 strain (AID 167); details: S. cerevisiae bub3 mutant strain, at 50.0 µM, hits give high values
Method in brief: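 Inhibition values come from growth of compound-treated mutant yeast normalised to vehicle-treated controls.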

[6] = NCI Yeast Anticancer Drug Screen. Data for the mlh1 rad18 strain (AID 175); details: S. cerevisiae mlh1 rad18 strain growth inhibition; at 50.0 µM; hits give high values
Method in brief: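 In this whole-cell yeast screen, a strain with altered DNA damage repair is challenged with compound, and its growth is measured against matched vehicle-treated controls.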

Measured: growth inhibition

COC(=O)Cc1nc2ccccc2o1
inactive: [1] 36.1% | [2] 9% | [3] 20.9% | [4] 37.9% | [5] 59.2% | [6] 31.5%

C[CH2][Sn]([CH2]C)([O]C(=O)c1ccc2c(c1)OC(C)(C)O2)[O]C(=O)c1ccc2c(c1)OC(C)(C)O2
inactive: [1] 51.3% | [2] 52.1% | [3] 4.7% | [4] 41.4% | [5] 14% | [6] -2.7%

S=C(SSSC(=S)N(C1CCCCC1)C1CCCCC1)N(C1CCCCC1)C1CCCCC1
inactive: [1] 1.5% | [2] 3.7% | [3] 10.1% | [4] 1.45% | [5] -5.9% | [6] 17.2%

CC/C=C(\CCC)C(C#N)(CC)C(=O)OCC (stereo unspecified)
inactive: [1] 9.1% | [2] -33.6% | [3] -21.2% | [4] -7.6% | [5] -24.6% | [6] -9.55%

CCc1cccc(CC)c1Nc1nc(C)nc2c1cnn2C
inactive: [1] -3.55% | [2] -1.85% | [3] 5.55% | [4] -40.1% | [5] 5.35% | [6] 3.95%

NC(=O)CN(CC(N)=O)CC(N)=O
inactive: [1] -0.7% | [2] -11.7% | [3] 1.75% | [4] -2.85% | [5] -3.65% | [6] -7.9%

CCCOC(=O)/C=C/C(=O)N1CC(C)N(C(=O)/C=C/C(=O)OCCC)CC1C (stereo unspecified)
inactive: [1] 3.85% | [2] -1.25% | [3] 9.6% | [4] 42.6% | [5] -2.9% | [6] 25.2%

Clc1ccccc1/C=C/c1ccnnc1
inactive: [1] 15.8% | [2] 18.6% | [3] -3.65% | [4] 7% | [5] 1.35% | [6] 12.8%

Oc1c(Cl)cc(Cl)cc1CN(Cc1cc(Cl)cc(Cl)c1O)c1ccccc1
inactive: [1] 15.8% | [2] 16.9% | [3] 40.8% | [4] 52.1% | [5] 27.1% | [6] 12.7%

CCCCOC(=O)OCCOCCOC(=O)OCCCC
inactive: [1] -7.75% | [2] 3.1% | [3] 2.6% | [4] -70.8% | [5] -9.2% | [6] 0.35%

CCc1ccc2c(c1)C(=O)c1c(c(-c3ccccc3)c3ccccc3c1-c1ccccc1)C2=O
inactive: [1] -5.95% | [2] -4.5% | [3] -6.4% | [4] -18.1% | [5] 13.8% | [6] 8.65%

Nc1cccc2c([N+](=O)[O-])cccc12
inactive: [1] 62.7% | [2] 34.4% | [3] 62.8% | [4] 31.2% | [5] 17% | [6] 60.2%

Nc1ccc(S(=O)(=O)c2ccc(Nc3ccnc4cc(Cl)ccc34)cc2)cc1
inactive: [1] 23.1% | [2] 13.6% | [3] 5.05% | [4] 7.55% | [5] 1.6% | [6] 12.8%

N#Cc1cccc(Br)c1
inactive: [1] -11.9% | [2] -15.8% | [3] -1% | [4] -11.4% | [5] -14.9% | [6] 13.1%

c1cc2nc(c1)CSCCCCCCCSC2
inactive: [1] 2.05% | [2] 45% | [3] 30.2% | [4] -3.45% | [5] 52.4% | [6] 23.2%

COc1ccccc1C1CCCCC1OS(=O)(=O)c1ccc(C)cc1 (stereo unspecified)
inactive: [1] -1.15% | [2] 3.45% | [3] -18.4% | [4] -9.65% | [5] 12.2% | [6] -9.8%

CCNC(=O)CCP(=O)(CCC(=O)NCC)CCC(=O)NCC
inactive: [1] 7.25% | [2] -3.05% | [3] 3.9% | [4] -4.35% | [5] -6.7% | [6] 6%

Nc1ccccc1Br
inactive: [1] 29.6% | [2] 34.5% | [3] 21.4% | [4] -31% | [5] 12.2% | [6] 20.6%

COc1cc(C(OC(C)=O)OC(C)=O)c(Cl)cc1OC(C)=O
inactive: [1] 5.5% | [2] 5.15% | [3] 17.1% | [4] -2.1% | [5] -2.6% | [6] 11.8%

CN(C)C=NC1CC(C)(C)NC(C)(C)C1
inactive: [1] -18.2% | [2] 2.2% | [3] 3.1% | [4] -49.1% | [5] 13.2% | [6] -12.9%

CCCCCCCC/C=C\CCCCCCCC(=O)NCCN1CCCCC1
active: [1] 99% | [2] 99.5% | [3] 99.6% | [4] 97.8% | [5] 99% | [6] 99.2%

NNCCc1n[nH]c(=O)n1N
inactive: [1] -3.5% | [2] -18.4% | [3] 9.55% | [4] 2.55% | [5] 5.1% | [6] -8.15%

OCC(O)C(OC1OC(CO)C(O)C(O)C1O)c1nn(-c2ccc(F)cc2)c2nc3cc(Cl)c(Cl)cc3cc12 (stereo unspecified)
inactive: [1] 13.6% | [2] -10.1% | [3] -26.8% | [4] 29.9% | [5] 6.45% | [6] -1.55%

COC(=O)CCNc1c(OC)ccc2ccccc12
inactive: [1] 22.1% | [2] 3.85% | [3] 11.8% | [4] 17.9% | [5] 28.4% | [6] -5%

Cc1cc2c(CC(=O)O)[nH]nc2c(C(=O)O)c1C
inactive: [1] 1.4% | [2] -10.4% | [3] -13.2% | [4] 4.8% | [5] 8.25% | [6] -0.55%

CC(C)C(C(N)=O)C(C)(C)C (stereo unspecified)
inactive: [1] 1.1% | [2] 4.2% | [3] 14.9% | [4] 8.6% | [5] -7.5% | [6] -9.55%

COC(=O)C(C)Oc1ccccc1 (stereo unspecified)
inactive: [1] 2.35% | [2] -28.2% | [3] -9.4% | [4] -4.8% | [5] -10% | [6] -18.5%

Cc1ccc(C)c2c3c(sc12)CCCC3
inactive: [1] -7.85% | [2] -5.4% | [3] -7.15% | [4] -17.2% | [5] 0.45% | [6] 2.95%

O=C1CC2(C(=O)N1CN(Cc1ccccc1)Cc1ccccc1)c1ccccc1-c1ccccc12
inactive: [1] 34.5% | [2] 2.1% | [3] -5.55% | [4] 14.1% | [5] -1.1% | [6] 22.4%

CC1C(c2ccccc2O)c2cc3c(cc2OC1N1CCCC1)OCO3 (stereo unspecified)
inactive: [1] 45.9% | [2] 38.8% | [3] 58.5% | [4] 59.6% | [5] 47.4% | [6] 58.3%

CC(=O)N(c1ccc(F)c(F)c1)c1ccc(F)c(F)c1
inactive: [1] -18.3% | [2] -5.55% | [3] -0.9% | [4] 1.5% | [5] 19.6% | [6] 14.2%

O=[N+]([O-])c1ccc(N=NN2CCOCC2)cc1
inactive: [1] -0.55% | [2] 3.5% | [3] -1.4% | [4] -1% | [5] -10.7% | [6] 6.55%

O=S(=O)(Nc1ccccc1C(O)c1ccccc1)c1ccccc1 (stereo unspecified)
inactive: [1] 35.5% | [2] 0.8% | [3] 12.3% | [4] -27% | [5] 13.5% | [6] 34.4%

CN1C[C@H]2[C@@H](C1=O)[C@H](c1ccc([N+](=O)[O-])cc1)ON2C
inactive: [1] -50.5% | [2] -72.5% | [3] -39.7% | [4] 14.9% | [5] 1.2% | [6] -33.8%

CC1C=CC(C(=O)Nc2ccc(Cl)c(Cl)c2)N1C (stereo unspecified)
inactive: [1] 1% | [2] 12.2% | [3] 7.6% | [4] -33.9% | [5] -11.9% | [6] 2.75%

Cc1cccc[n+]1[O-]
inactive: [1] 10.8% | [2] -8% | [3] 5.9% | [4] -13.7% | [5] 1.65% | [6] 7%

OCC1OC(n2cc3ccccc3n2)C(O)C1O (stereo unspecified)
inactive: [1] 3.55% | [2] 4.85% | [3] -5.55% | [4] -3.8% | [5] 5.65% | [6] -8.45%

COc1cccc(-n2cnc3c(SC)ncnc32)c1
inactive: [1] 8.8% | [2] 3.9% | [3] 4.75% | [4] -27.9% | [5] 19.1% | [6] 1.6%

O=CNCC1(c2ccccc2)CCN(Cc2ccccc2)CC1
inactive: [1] -2.4% | [2] -23.8% | [3] 3.4% | [4] 2.05% | [5] 3.55% | [6] 8.45%

O=c1c2ccccc2nc(-c2ccccc2Cl)n1/N=C/c1ccc(Cl)cc1Cl
inactive: [1] -1.1% | [2] 5.3% | [3] 2.1% | [4] -3.75% | [5] -3.5% | [6] 6.1%

C=CCSS/C=C/CS(=O)CC=C (stereo unspecified)
inactive: [1] 22.6% | [2] 54% | [4] 32% | [6] -19.3%
active: [3] 75.3% | [5] 78.3%
